Assay outcomes deposited in PubChem by several laboratories.
A selection: hits, their analogues and other compounds. The true share with any hit is near 3.4%.
EBV LMP1 NFkB – EBV LMP1-driven NF-kappaB luciferase reporter inhibitors, primary screen, cell-based, luminescence, single point; LMP1-induced NF-kappaB luciferase reporter cells; inhibition, % at 12.5 µM; hit rate 0.69% among 350,000; AID 504558, 2011; in the data active means inhibition above about 41%;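 further: 0% = neutral control wells and 100% = reference inhibitor control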
TRPM1 prom inh – inhibitors of MITF-dependent TRPM1 promoter reporter, primary screen, cell-based, SK-MEL-5, single point, luciferase. inhibition, % at 12.5 µM. AID 488899, 2010. hit rate 0.83% among 330,000. SK-MEL-5 TRPM1 promoter luciferase, 24 h;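 active means mean inhibition across replicates of 60% or more, whatever share of single replicates reaches that level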
TROY signal inh – inhibitors of TROY-driven NF-kB signaling, primary screen, Q293 LMP1-TROYcd cells, NF-kB luciferase, uHTS; hit rate 0.98% among 360,000; AID 1347056, 2019; inhibition, % at 10 µM; Q293 LMP1-TROYcd NF-kB luciferase reporter, 4 h;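 active means compounds whose plate-normalised and pattern-corrected inhibition of the luciferase reporter signal at the single screening dose is 50% or more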
TWEAK-Fn14 inh – inhibitors of TWEAK-Fn14 signaling, primary screen, luciferase reporter cells, uHTS | TWEAK-stimulated Fn14 reporter cells, luciferase luminescence, 8 h | inhibition, % at 10 µM | hit rate 2% among 360,000; in the data active means inhibition above about 50%
HIF-2a block – HIF-2a reporter inhibitors, primary screen, luminescence, 786-0 RCC cells. 786-0 RCC cells HIF-2a reporter, luciferase luminescence, overnight. inhibition, % at 18.8 µM. hit rate 0.72% among 360,000. AID 624352, 2012;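 active means inhibition of the luminescence signal of 40% or more relative to plate controls, in a single-dose primary screen at 18.75 µM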
Shn3 3UTR inh – reduction of Shn3 3'UTR firefly luciferase signal, primary screen, Schnurri-3 inhibitor project, cell-based, Clone20 osteoblasts, set 2 | Clone20 osteoblast Shn3 3'UTR firefly luciferase, 24 h | AID 588674, 2011 | inhibition, % at 12.5 µM | hit rate 0.52% among 360,000;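 active means mean inhibition of at least 75% with every replicate also reaching 75%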;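 further: 0% = median of neutral control wells and 100% = pilot-screen positive control compound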
The depositor's hits bear a star; ? = inconclusive; · = not tested or not shown.

SMILES	EBV LMP1 NFkB	TRPM1 prom inh	TROY signal inh	TWEAK-Fn14 inh	HIF-2a block	Shn3 3UTR inh
CCOC(=O)Cc1csc(NC(=O)Nc2ccc(Cl)cc2)n1	5	-1	5	26	11	-3
Cc1ccc(-n2cc(C(=O)c3ccccc3O)cn2)cc1	78*	-17	47	83*	30	-7
Cc1cc2nc(-c3ccc[nH]c3=O)[nH]c2cc1C	-5	39	26	83*	35	19
CN(C)CCNc1cccc2sc3ccc(O)cc3c(=O)c12	·	·	-66	-77	43*	-36
O=C(Nc1ccc(CN2CCOCC2)cc1)c1cc2ccccc2o1	-15	-97	10	2	-161	-49
O=C(O)C1C2C=CC(C2)C1C(=O)NCCC1=CCCCC1 (stereo not drawn)	-14	-5	-19	4	7	1
COc1ccc(-n2c(=O)c3c4c(sc3n(CC(=O)NCC3CCCO3)c2=O)CN(C(C)=O)CC4)cc1OC (stereo not drawn)	-5	·	-6	-3	10	-27
O=C(COC(=O)c1ccc(Br)o1)Nc1ncc([N+](=O)[O-])s1	2	-23	-13	-9	-78	-33
COc1ccc(C(=O)OCC(=O)Nc2ncc([N+](=O)[O-])s2)cc1OC	-18	4	10	-6	-29	86*
COc1cccc(S(=O)(=O)NCc2ccc(C(=O)Nc3ccc(Cl)cc3)cc2)c1	15	4	36	41	4	35
CC(C)(C)CC(C)(C)NC1=CC(=O)OC12CCCCC2	0	-7	-3	-3	8	-3
CCN1C/C(=C/c2cccc([N+](=O)[O-])c2)C(=O)/C(=C/c2cccc([N+](=O)[O-])c2)C1	97*	92*	-30	95*	97*	99*
COc1cccc(/C=N/Nc2ncnc3c2ncn3Cc2ccccc2)c1O	78*	59	7	10	-39	90*
COc1ccc(NC(=O)C#Cc2ccccc2)cc1OC	-14	-2	-3	95*	-52	-4
CCOC(=O)C1=CNS(=O)(=O)NC1c1ccc(OC(C)=O)cc1 (stereo not drawn)	-3	7	12	1	-1	-25
Cc1cc(Br)c(OCc2ccc(C(=O)N/N=C/c3ccc[nH]3)cc2)c(Br)c1	-16	·	21	34	8	97*
CCS(=O)(=O)c1ccc2oc(SCC(=O)c3c(N)n(C4CC4)c(=O)[nH]c3=O)nc2c1	4	-8	-1	-10	19	-4
COc1cccc(CNC(=O)c2cc3c(C)nc4ccccc4c3o2)c1	18	·	44	52*	-15	?
CCOc1ccc(N(C(C)C(=O)NC2CCCCCC2)S(C)(=O)=O)cc1 (stereo not drawn)	-1	4	-20	91*	4	5
Cc1ccc(S(=O)(=O)Nc2ccc(O)c3ncccc23)cc1	6	51	15	1	20	92*
Cc1cc(C)c(S(=O)(=O)/N=C2\C=C(Nc3ccc(C(=O)O)cc3)C(=O)c3ccccc32)c(C)c1	9	78*	62*	96*	-14	74
COc1ccc2[nH]c(=O)c(CN(CC3CCCO3)C(=S)Nc3ccccc3)cc2c1 (stereo not drawn)	3	5	-10	-1	10	22
CC(C)(C)OC(=O)N1CCC(C(=O)Nc2ccc(C(=O)NCCc3ccccc3)cc2)CC1	-5	-1	4	54*	-59	-1
O=C(O)c1cc(C(=O)O)cc(-c2ccc(/C=c3/sc4nc5ccccc5n4c3=O)o2)c1	-4	7	·	·	·	·
Cc1cccc(N2CCCn3c2nc2c3c(=O)n(CCN3CCOCC3)c(=O)n2C)c1	8	17	11	108*	14	5
SMILES	EBV LMP1 NFkB	TRPM1 prom inh	TROY signal inh	TWEAK-Fn14 inh	HIF-2a block	Shn3 3UTR inh
O=C(Nc1nc2ccccc2s1)c1ccc2sc([C@H]3C[C@H](O)[C@@H](CO)O3)nc2c1	·	·	45	64*	-277	-51
CNC(=O)N(O)C1N(NC(=O)Nc2ccccc2)C(=S)SC1(C)C (stereo not drawn)	3	2	-10	1	1	-3
O=C1[C@H]2[C@@H](c3ccccc3)N[C@]3(CCCN(Cc4ccc(F)cc4)C3=O)[C@H]2C(=O)N1Cc1ccccc1	12	·	-1	-9	11	-13
CCOC(=O)c1ccccc1NS(=O)(=O)c1cnn(CC)c1C	1	9	16	6	4	14
O=C(N/N=C/c1cccc2ccccc12)c1ccncc1	0	11	10	-32	-1	3
COc1ccc(OC)c2c1sc(=NC(=O)c1ccco1)n2C	53*	4	-13	-30	-15	-13
N#Cc1ccc(OCC(=O)OCC(=O)N2CCc3ccccc32)cc1	1	·	-4	0	11	0
CCn1c(/C=C/c2ccc(O)c(O)c2)nc2ccccc2c1=O	4	16	11	11	3	4
Cc1ccc(S(=O)(=O)N(C)C)cc1NC(=O)COC(=O)COc1ccc2c(c1)CCC2	3	-2	3	-3	-2	13
O=C(Nc1ccc2ccccc2c1)c1onc2c1CCCC2	-31	-32	16	57*	-118	2
CCOC(=O)C1(C)CCCN(C(=O)c2snnc2C)C1 (stereo not drawn)	·	·	-12	17	12	1
CCC(=O)N(c1nnc(SCC(=O)Nc2ccccc2Cl)s1)C1CC1	1	-7	-15	-5	-15	-24
N#Cc1ccccc1S(=O)(=O)N1CCN(C(=O)c2cc3c(s2)CCC3)CC1	1	4	-37	-24	-13	-6
CCOc1ccc(NCc2cccn2-c2nnc(N3CCC(C(=O)NCCCN4CC(C)CC(C)C4)CC3)s2)cc1 (stereo not drawn)	-8	90*	4	12	5	-11
CCOC(=O)c1ccc(-c2ccc(/C=N/NC(=O)CN(c3ccccc3Cl)S(C)(=O)=O)o2)cc1	-44	-8	20	71*	-180	0
O=C(CSc1nc2ccccc2c(=O)n1CC1CCCO1)NCC1CCCO1 (stereo not drawn)	3	-2	-3	-17	27	3
O=C(Oc1ccc(/C=N/Nc2ccccc2)cc1)c1ccccc1	-9	8	-33	-9	-50	-16
Cc1cc(COc2ccccc2)oc1C(=O)O	-30	-17	58*	90*	-42	-56
CC1(Br)C(Sc2ccccc2[N+](=O)[O-])=Nc2ccccc21 (stereo not drawn)	·	·	18	-23	10	·
CC(=O)c1ccc(NS(=O)(=O)Cc2ccccc2)cc1	-1	6	8	6	-7	-36
